# An excerpt weighted towards active compounds, which were near 8% of everything screened.
# ELG1 repair inh – inhibitors of ELG1-dependent DNA repair in HEK293T cells; HEK293T ELG1-luciferase reporter, luminescence, 16 h; DNA damage induced by 5-fluorouridine; Potency, µM (series often up to 46.1 µM), usual class: inhibitors; hit rate 2.3% among 330,000; further: nearly all actives have a fitted effect of over 55% in size
#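 In this reporter screen, reduction of luminescence relative to DMSO vehicle indicated activity. Compounds and 5-fluorouridine were added together to 2,000 cells per well, incubated for 16 hr at 37 °C, then developed with ONE-Glo.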
# TSHR antagonist – blocks TSH signaling through the human TSH receptor; TSHR-expressing cells, TSH-stimulated cAMP HTRF, 2 h; hits give low values; activity change, negative = inhibition, % at 11.5 µM; hit rate 0.2% among 330,000;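 active means activity change below a set negative limit, meaning inhibition stronger than a set level, cut at about -70% in these data; inconclusive means activity change between two set negative limits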
# Target sequence (P16473 whole entry, looked up): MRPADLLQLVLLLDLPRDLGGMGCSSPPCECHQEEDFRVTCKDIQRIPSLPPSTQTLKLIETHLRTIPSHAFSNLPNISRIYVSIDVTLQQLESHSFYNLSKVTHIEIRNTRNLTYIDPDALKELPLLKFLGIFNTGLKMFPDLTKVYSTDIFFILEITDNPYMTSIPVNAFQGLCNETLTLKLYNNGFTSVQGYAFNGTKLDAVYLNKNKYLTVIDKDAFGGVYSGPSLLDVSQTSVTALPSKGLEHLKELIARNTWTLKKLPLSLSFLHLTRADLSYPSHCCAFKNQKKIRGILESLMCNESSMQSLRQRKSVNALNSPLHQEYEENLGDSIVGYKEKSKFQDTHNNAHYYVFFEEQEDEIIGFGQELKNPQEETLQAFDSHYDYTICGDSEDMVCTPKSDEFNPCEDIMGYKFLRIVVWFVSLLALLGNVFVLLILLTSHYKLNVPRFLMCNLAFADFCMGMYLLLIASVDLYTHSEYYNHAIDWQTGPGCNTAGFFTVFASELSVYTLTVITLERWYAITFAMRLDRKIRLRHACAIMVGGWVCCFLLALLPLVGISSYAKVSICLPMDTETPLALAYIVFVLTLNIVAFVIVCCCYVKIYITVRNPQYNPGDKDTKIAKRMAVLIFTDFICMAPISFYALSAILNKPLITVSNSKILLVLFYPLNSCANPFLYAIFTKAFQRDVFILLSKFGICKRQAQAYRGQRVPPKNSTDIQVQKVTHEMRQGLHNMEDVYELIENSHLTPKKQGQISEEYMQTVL
#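 Read-out is FRET at 665 nm (cryptate excitation 337 nm) from a cryptate-tagged anti-cAMP antibody, competed by cell cAMP against cAMP-d2. Compounds are tested on freshly harvested TSHR cells challenged with 4nM TSH (EC80) for 2 hours at 37 deg C.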
# Coupling enz – coupling enzyme interference in Giardia aldolase counter-screen; coupling enzyme system counterscreen, AmpLite Red fluorescence; activity change, negative = inhibition, % at 58.2 µM, hits read low; hit rate 0.67% among 290,000; AID 2472; in the data active means activity change below about -30%
#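 Counterscreen of the coupled detection system alone, without aldolase: glyceraldehyde-3-phosphate coupling enzymes plus AmpLite Red readout. Compounds at 57.5 uM final, 10 min RT preincubation, 20 min RT reaction, fluorescence 525/598 nm.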
# Gal4-VP16 FLuc – counter-screen for ROR gamma inhibitors: Gal4-VP16 reporter | Drosophila S2 Gal4-VP16 UAS-luciferase, luminescence, 20 h | Potency, µM (highest dose often 53.6 µM), hits mostly inhibitors | hit rate 3.5% among 310,000;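 further: Gal4-VP16 expression switched on by copper sulfate through the metallothionein promoter; nearly all actives have a fitted effect of over 50% in size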
# RORg inh – blocks mouse ROR gamma transcriptional activity. P51450. Drosophila S2 Gal4-RORgamma UAS-luciferase reporter, 20 h. Potency, µM (titrated, usually from 53.6 µM), usual class: inhibitors. hit rate 5.4% among 310,000. AID 2551; further: nearly all actives have a fitted effect of over 60% in size
#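 In this cell-based reporter format, copper sulfate (700 uM final) drives Gal4–ROR gamma fusion expression from a metallothionein promoter in Drosophila Schneider cells; compounds preincubated 1 hr, reporter read after 20 hr at ambient temperature.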
# A number is an active result; – = inactive; ? = inconclusive; · = no result given; [ ] = another dose, or the depositor's remark. Unless noted, the call rests on the fitted dose curve; in most records, active means well fitted curve in the direction sought with a large enough effect; inconclusive means small, poorly fitted or top-dose-only effect, or another doubt; inactive means no such curve, though single readings can be large; an effect the other way counts as inactive or inconclusive.
SMILES,ELG1 repair inh,TSHR antagonist,Coupling enz,Gal4-VP16 FLuc,RORg inh
CCc1nnc(NC(=O)CSc2nnc(Cc3ccccc3)n2Cc2ccccc2)s1,–,–,–,–,–
CC(=O)Nc1ccc(S(=O)(=O)N(C)CC(=O)OCC(=O)N2CCCC2=O)cc1,–,–,·,·,·
O=C(NC(=S)N1CCN(c2ccc([N+](=O)[O-])cc2)CC1)c1ccco1,–,–,–,1.41µM,0.708µM
COc1ccc(Cn2nnnc2C(c2ccccn2)N2CCN(c3cc(Cl)ccc3C)CC2)cc1 (stereo not drawn),?,-93,–,–,–
C[C@H](O)c1[nH]c2cc(F)ccc2c1[C@H](C)O,–,–,–,–,–
CCCCNC(=O)C(CC)(ONc1ccccc1C(F)(F)F)c1ccccc1 (stereo not drawn),–,–,·,·,·
CC(=O)c1ccc(NS(=O)(=O)c2ccc(CC(C)C)cc2)cc1,–,–,–,10µM,?
O=C(NN=C1C2CC3CC(C2)CC1C3)c1ccncc1,–,–,–,–,–
O=C(NNC(=O)c1cccc(C(F)(F)F)c1)c1ccncc1,–,–,–,–,–
CC1CC(OC(=O)c2ccccc2O)CC(C)(C)C1 (stereo not drawn),·,·,–,–,–
O=C(NNC(=O)c1cc2cc(Br)ccc2oc1=O)c1ccc(O)cc1O,?,–,–,?,10µM
CS(=O)(=O)c1ccc(C(=O)OCc2nnc(-c3ccccc3)o2)cc1[N+](=O)[O-],–,?,–,12.6µM,15.8µM
O=C(Nc1ccnn1C1CCN(C(=O)CCc2ccc(F)cc2)CC1)C1CCOC1 (stereo not drawn),–,–,–,–,–
CN(C)C(CNC(=S)Nc1cccc(Cl)c1)c1ccccc1 (stereo not drawn),–,–,–,13µM,4µM
CCOC(=O)c1c(C)[nH]c(C)c1C(=O)COC(=O)/C=C/c1cccc(Cl)c1,?,–,–,–,–
O=C(Nc1ccccc1C(=O)N/N=C/c1ccco1)c1ccc(F)cc1,–,–,–,5µM,1.1µM
Cc1nn(-c2ccc(Cl)cc2Cl)c(=O)c2ccccc12,–,–,–,–,–
CCOC(=O)N1CCN(S(=O)(=O)c2ccc(C(=O)NNc3nc4c(C)cccc4s3)cc2)CC1,?,–,–,5µM,10µM
COCCN(C)Cc1cn(-c2ccc(F)cc2F)nc1-c1ccccc1C,?,–,–,?,6.31µM
COC(=O)c1c(N)sc2c1CCN(c1ncc(C(F)(F)F)cc1Cl)C2,–,–,–,?,1.6µM
COc1ccc(-c2c(C)nn(-c3ccccc3)c2N)cc1,?,–,–,–,–
O=C(NC1CCCCC1)c1cc(S(=O)(=O)N2CCCCC2)ccc1N1CCOCC1,–,–,·,·,·
O=C(O)c1ccc(N/N=C/c2c(F)cccc2Cl)cc1,?,–,–,0.708µM,2µM
CCCCC(=O)NC(c1ccc([N+](=O)[O-])cc1)c1c(O)ccc2ccccc12 (stereo not drawn),26µM,–,–,?,?
O=C(NNC(=S)NC(=O)c1ccc(Br)cc1)c1cccc([N+](=O)[O-])c1,?,–,–,?,14µM
SMILES,ELG1 repair inh,TSHR antagonist,Coupling enz,Gal4-VP16 FLuc,RORg inh
CCOC(=S)SCc1cn2ccc(C)cc2n1,–,–,–,?,14µM
c1ccc2c(Nc3ccc(N4CCOCC4)cc3)nc(N3CCOCC3)nc2c1,9.2µM,–,–,–,?
COc1ccc(NC(=O)C2CCCN(S(=O)(=O)c3ccc4c(c3)CCCN4C(C)=O)C2)cc1 (stereo not drawn),?,–,·,–,–
CC1=NN(C(N)=S)C(=O)C1N=Nc1ccc(O)cc1 (stereo not drawn),–,–,–,?,4µM
O=C1CCc2cc(S(=O)(=O)N3CCC(C(=O)NC4CCCC4)CC3)ccc2N1,–,–,–,–,–
CCN(CC(=O)NC(=O)NCc1ccco1)Cc1nc2ccccc2c(=O)[nH]1,–,–,–,1.12µM,0.562µM
COC(=O)c1[nH]c2cc(C)ccc2c1NC(=O)CN1CCc2cc(OC)c(OC)cc2C1,15µM,–,–,–[0.365 µM],–
CC(C)Cn1c(N)c(C(=O)COC(=O)c2ccc3c(c2)OCCO3)c(=O)n(C)c1=O,7.1µM,–,–,–,–
Cc1oc(-c2ccc3c(c2)OCCO3)cc1C(=O)O,1.64µM,–,–,1.41µM,0.891µM
CC1=NN(C(N)=S)C(=O)C1N=Nc1ccc([N+](=O)[O-])cc1 (stereo not drawn),?,–,–,1.3µM,0.16µM
O=C(c1ccco1)N1CCC(c2nc3c(nnn3Cc3c(Cl)cccc3Cl)c(=O)[nH]2)CC1,?,–,–,–,?
C=CCN1CN(CCc2ccccc2)CNC1=S,–,–,–,15.8µM,1.58µM
O=C(N/N=C/c1ccccn1)c1cc(-c2ccc(Cl)cc2)nc2ccccc12,?,–,–,0.71µM,0.4µM
CSc1ccccc1NC(=O)CN(C)CC(=O)c1c(C)[nH]c2ccccc12,–,–,·,·,·
Cc1cc(C(=O)CSc2nnc(-c3ccco3)o2)c(C)n1Cc1ccco1,–,–,–,–,–
Cc1[nH]nc(N)c1N=Nc1ccc(Br)cc1,–,–,–,–,–
CCc1nnc(NC(=O)c2cc(-c3ccncc3)nc3ccccc23)s1,–,–,–,–,–
CCc1ccc(N/C(SCc2cccc(F)c2)=C(/C#N)C(=O)NCc2ccco2)cc1,–,–,–,6.31µM,1.58µM
Cc1onc(C(=O)Nc2c(C)n(C)n(-c3ccccc3)c2=O)c1[N+](=O)[O-],–,–,-31.4,–,–
O=C(N/N=C/c1cccs1)c1n[nH]c2c1CCCC2,?,–,–,7.9µM,5µM
O=C(CSc1ccc(-c2cccnc2)nn1)c1ccc([N+](=O)[O-])cc1,–,–,–,–,–
COc1cc2c(cc1OC)C(C(=O)N1CCN(c3ccccc3)CC1)C(c1cccs1)N(C)C2=O (stereo not drawn),18.4µM,–,–,–,–
O=C1COc2ccc(N3C(=O)C=CC3=O)cc2N1,–,–,–,10µM,6.3µM
O=C(NCc1ccco1)C(c1ccccc1)N(C(=O)Cc1cccs1)c1ccccc1F (stereo not drawn),18µM,–,–,–,–
CCNC(=O)/C(C#N)=C/c1c(N2CCN(c3cccc(Cl)c3)CC2)nc2c(C)cccn2c1=O,–,–,–,–,–
SMILES,ELG1 repair inh,TSHR antagonist,Coupling enz,Gal4-VP16 FLuc,RORg inh
CC(=O)Nc1ccc(Cc2ccncc2)cc1,–,–,–,–[0.365 µM],–
CCCOc1ccc(-c2c(C(=O)N/N=C/c3cccs3)nnn2-c2nonc2N)cc1,–,–,·,3.16µM,2.24µM
O=S(=O)(c1ccc(Br)cc1)N1CCN(c2cc(-c3ccccc3)nc3ncnn23)CC1,?,–,–,–,–
CCN(CC)CCCC(C)n1c(-c2ccccc2)nc2c(NCCOC)nc(C)nc21 (stereo not drawn),·,·,–,–,–
O=C(CNC(=O)c1ccccc1Br)N/N=C\c1cc([N+](=O)[O-])cc(Br)c1O,–,–,–,7.9µM,11µM
O=C(CSCc1ccc(Cl)cc1)Nc1ccc(O)cc1C(=O)O,–,–,–,–,–
CCNC(=O)/C(C#N)=C/c1c(N2CCN(C)CC2)nc2c(C)cccn2c1=O,–,–,–,–,–
O=C1CCc2cc(NS(=O)(=O)c3ccc([N+](=O)[O-])cc3)cc3c2N1CCC3,–,–,·,·,·
CC(=O)NC(c1ccco1)c1cc(Cl)c2cccnc2c1O (stereo not drawn),·,–,·,·,·

# Screens as filed in PubChem BioAssay.
